According to PubChem BioAssay (NCI):
This is part of a sample that, as a whole, favours compounds with a hit. Of some 79,000 tested, about 15% had one in any assay. Activity calls are given as the source filed them. Rule as the data show it: active = growth inhibition above about 70%; inactive = the rest.

Legend:
[1] = NCI Yeast Anticancer Drug Screen. Data for the mlh1 rad18 strain (AID 175); settings: S. cerevisiae mlh1 rad18 strain growth inhibition, hits give high values
Summary of the method: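 Growth inhibition of the yeast strain was measured after compound exposure and expressed relative to vehicle-treated controls. The strain carries defined defects in DNA damage repair.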

[2] = NCI Yeast Anticancer Drug Screen. Data for the rad18 strain (AID 177); settings: S. cerevisiae rad18 mutant growth inhibition, hits give high values
Summary of the method: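 Yeast carrying a defined DNA damage repair alteration were exposed to compounds. Growth inhibition was expressed relative to vehicle-treated controls.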

[3] = NCI Yeast Anticancer Drug Screen. Data for the rad52 strain (AID 147);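 also: 0% = growth of vehicle-treated control cultures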; settings: S. cerevisiae rad52 mutant growth inhibition, hits give high values
Summary of the method: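 Yeast strain carrying a DNA damage repair alteration was exposed to test compounds. Growth inhibition was measured relative to vehicle-treated controls.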

[4] = NCI Yeast Anticancer Drug Screen. Data for the wt1 strain (AID 149);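 also: 0% = growth of vehicle-treated wt1 cultures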; settings: S. cerevisiae wt1 strain (SPY 50644) growth inhibition, hits give high values
Summary of the method: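 Vehicle-normalised growth inhibition; strain wt1; compound exposure.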

[5] = NCI Yeast Anticancer Drug Screen. Data for the mgt1 strain (AID 153); settings: S. cerevisiae mgt1 mutant growth inhibition, hits give high values
Summary of the method: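 Yeast mgt1 strain (DNA repair/cell-cycle alteration panel) exposed to compounds; growth inhibition measured relative to vehicle-treated controls.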

[6] = NCI Yeast Anticancer Drug Screen. Data for the rad50 strain (AID 155);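 also: 0% = growth of vehicle-only cultures of the same strain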; settings: S. cerevisiae rad50 strain growth inhibition, hits give high values
Summary of the method: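 A DNA repair-deficient yeast mutant serves as the test organism; compound-induced growth inhibition is calculated against vehicle-treated cells.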

[7] = NCI Yeast Anticancer Drug Screen. Data for the mec2-1 strain (AID 157); settings: S. cerevisiae mec2-1 strain, hits give high values
Summary of the method: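 mec2-1 yeast strain, carrying an alteration in DNA damage repair or cell cycle control, was exposed to compounds; growth inhibition was measured relative to vehicle-treated controls.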

[8] = NCI Yeast Anticancer Drug Screen. Data for the rad14 strain (AID 159);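 also: 0% = growth of vehicle-treated control cultures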; settings: S. cerevisiae rad14 strain growth inhibition, hits give high values
Summary of the method: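 Vehicle-treated cultures served as the baseline for growth inhibition of a DNA repair-mutant yeast strain exposed to each compound.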

[9] = NCI Yeast Anticancer Drug Screen. Data for the sgs1 mgt1 strain (AID 161);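 also: 0% = growth of cultures given vehicle only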; settings: S. cerevisiae sgs1 mgt1 strain, hits give high values
Summary of the method: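 This yeast growth screen uses a strain with defined DNA-repair lesions; compound-treated growth is compared with vehicle-treated growth.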

[10] = NCI Yeast Anticancer Drug Screen. Data for the CLN2oe strain (AID 163);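 also: 0% = growth of vehicle-only control cultures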; settings: S. cerevisiae CLN2oe strain, hits give high values
Summary of the method: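 Yeast cells carrying a defined cell-cycle control alteration were exposed to test compounds. Growth inhibition was scored against vehicle-treated control cultures.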

[11] = NCI Yeast Anticancer Drug Screen. Data for the cln2 rad14 strain (AID 165);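 also: 0% = growth equal to vehicle treated cultures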; settings: S. cerevisiae cln2 rad14 strain, hits give high values
Summary of the method: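 Yeast carrying cln2 and rad14 alterations (cell cycle control and DNA damage repair) were exposed to compounds. Growth inhibition was measured against vehicle-treated controls.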

[12] = NCI Yeast Anticancer Drug Screen. Data for the bub3 strain (AID 167); settings: S. cerevisiae bub3 mutant strain, hits give high values
Summary of the method: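 Inhibition values come from growth of compound-treated mutant yeast normalised to vehicle-treated controls.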

[13] = NCI Yeast Anticancer Drug Screen. Data for the wt2 strain (AID 169);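 also: 0% = growth of vehicle-treated yeast cultures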; settings: S. cerevisiae wt2 strain growth inhibition, hits give high values
Summary of the method: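 Yeast cells were exposed to test compounds, and growth inhibition was measured relative to vehicle-treated controls.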

[14] = NCI Yeast Anticancer Drug Screen. Data for the mlh1 strain (AID 171);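 also: 0% = growth of vehicle-treated control cultures of the same strain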; settings: S. cerevisiae mlh1 strain growth inhibition, hits give high values
Summary of the method: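 Yeast carrying a defined genetic alteration in DNA damage repair or cell cycle control were exposed to test compounds. Growth inhibition was measured relative to vehicle-treated controls.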

[15] = NCI Yeast Anticancer Drug Screen. Data for the sgs1 strain (AID 173);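 also: 0% = growth of vehicle-only control cultures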; settings: S. cerevisiae sgs1 mutant, hits give high values
Summary of the method: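 Yeast mutant strains carrying defined defects in DNA damage repair or cell cycle control were exposed to test compounds. Growth inhibition was scored against vehicle-treated controls.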

[16] = NCI Yeast Anticancer Drug Screen. Data for the rad50EPP+ strain (AID 151);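 also: 0% = growth of vehicle-treated control cultures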; settings: S. cerevisiae rad50 mutant strain, hits give high values
Summary of the method: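 Yeast strain carrying rad50 alteration (rad50EPP+) exposed to compounds; growth inhibition measured relative to vehicle-treated controls.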

[17] = at 5.0 µM (retest, dose inferred, filed as 0.5)
[18] = at 50.0 µM (retest, dose inferred, filed as 5.0)

Measured: growth inhibition

O=[N+]([O-])c1cc[n+]([O-])c(Cl)c1
active: [1]; [18] 99% | [1]; at 50.0 µM 99.5% | [2]; at 33.0 µM 98% | [2]; at 100.0 µM 99%
inactive: [1]; [17] 1% | [2]; at 1.2 µM -25% | [2]; at 3.7 µM -21% | [2]; at 11.0 µM -5%

O=C(O)CNC(c1ccccc1)(c1ccccc1)c1ccccc1
active: [3]; at 33.0 µM 92% | [3]; at 100.0 µM 98% | [4]; at 33.0 µM 83% | [4]; at 100.0 µM 97% | [5]; at 33.0 µM 87% | [5]; at 100.0 µM 96% | [6]; at 33.0 µM 87% | [6]; [18] 97% | [6]; at 50.0 µM 86.3% | [6]; at 100.0 µM 96% | [7]; at 33.0 µM 91% | [7]; [18] 91% | [7]; at 50.0 µM 90% | [7]; at 100.0 µM 99% | [8]; at 33.0 µM 90% | [8]; at 100.0 µM 98% | [9]; [18] 98% | [9]; at 50.0 µM 90.8% | [10]; at 33.0 µM 85% | [10]; at 100.0 µM 98% | [11]; [18] 99% | [11]; at 50.0 µM 86.3% | [12]; at 33.0 µM 94% | [12]; [18] 97% | [12]; at 50.0 µM 90.7% | [12]; at 100.0 µM 98% | [13]; at 33.0 µM 82% | [13]; at 100.0 µM 98% | [14]; at 33.0 µM 82% | [14]; at 100.0 µM 97% | [15]; at 33.0 µM 89% | [15]; at 100.0 µM 97% | [1]; [18] 91% | [1]; at 50.0 µM 89.9% | [2]; at 33.0 µM 89% | [2]; at 100.0 µM 97%
inactive: [3]; at 1.2 µM -9% | [3]; at 3.7 µM -2% | [3]; at 11.0 µM -2% | [4]; at 1.2 µM -15% | [4]; at 3.7 µM -9% | [4]; at 11.0 µM -25% | [5]; at 1.2 µM 19% | [5]; at 3.7 µM 13% | [5]; at 11.0 µM 16% | [6]; at 1.2 µM -10% | [6]; at 3.7 µM -2% | [6]; [17] 43% | [6]; at 11.0 µM -2% | [7]; at 1.2 µM -1% | [7]; at 3.7 µM 12% | [7]; [17] 35% | [7]; at 11.0 µM 6% | [8]; at 1.2 µM -2% | [8]; at 3.7 µM -6% | [8]; at 11.0 µM -6% | [9]; [17] 2% | [10]; at 1.2 µM -14% | [10]; at 3.7 µM -12% | [10]; at 11.0 µM -6% | [11]; [17] 18% | [12]; at 1.2 µM -5% | [12]; at 3.7 µM 13% | [12]; [17] -8% | [12]; at 11.0 µM 24% | [13]; at 1.2 µM -27% | [13]; at 3.7 µM -20% | [13]; at 11.0 µM -9% | [14]; at 1.2 µM -32% | [14]; at 3.7 µM -29% | [14]; at 11.0 µM -20% | [15]; at 1.2 µM 3% | [15]; at 3.7 µM 3% | [15]; at 11.0 µM 5% | [1]; [17] 37% | [2]; at 1.2 µM -5% | [2]; at 3.7 µM -6% | [2]; at 11.0 µM -4%

c1c[nH]c(CN2CCN(Cc3ncc[nH]3)CC2)n1
inactive: [3]; at 1.2 µM 0% | [16]; at 1.2 µM -3% | [16]; at 3.7 µM 3% | [5]; at 1.2 µM -6% | [5]; at 3.7 µM 2% | [6]; at 1.2 µM 4% | [7]; at 1.2 µM -5% | [7]; at 3.7 µM -1% | [7]; [17] 26% | [8]; at 1.2 µM -4% | [8]; at 3.7 µM 18% | [9]; [17] 34% | [10]; at 1.2 µM -3% | [10]; at 3.7 µM 12% | [11]; [17] -69% | [12]; at 1.2 µM -6% | [12]; at 3.7 µM 27% | [12]; [17] 1% | [13]; at 1.2 µM -1% | [13]; at 3.7 µM 54% | [14]; at 1.2 µM -5% | [14]; at 3.7 µM 37% | [15]; at 1.2 µM -2% | [15]; at 3.7 µM 17% | [1]; [17] 46% | [2]; at 1.2 µM 0% | [2]; at 3.7 µM 64%
active: [3]; at 3.7 µM 72% | [3]; at 11.0 µM 96% | [3]; at 33.0 µM 97% | [3]; at 100.0 µM 98% | [16]; at 11.0 µM 92% | [16]; at 33.0 µM 97% | [16]; at 100.0 µM 98% | [5]; at 11.0 µM 96% | [5]; at 33.0 µM 97% | [5]; at 100.0 µM 99% | [6]; at 3.7 µM 93% | [6]; [17] 89% | [6]; at 11.0 µM 97% | [6]; at 33.0 µM 97% | [6]; [18] 99% | [6]; at 50.0 µM 97.4% | [6]; at 100.0 µM 98% | [7]; at 11.0 µM 94% | [7]; at 33.0 µM 98% | [7]; [18] 98% | [7]; at 50.0 µM 97.7% | [7]; at 100.0 µM 98% | [8]; at 11.0 µM 95% | [8]; at 33.0 µM 98% | [8]; at 100.0 µM 99% | [9]; [18] 99% | [9]; at 50.0 µM 98.5% | [10]; at 11.0 µM 96% | [10]; at 33.0 µM 98% | [10]; at 100.0 µM 98% | [11]; [18] 99% | [11]; at 50.0 µM 98.7% | [12]; at 11.0 µM 97% | [12]; at 33.0 µM 97% | [12]; [18] 99% | [12]; at 50.0 µM 97.8% | [12]; at 100.0 µM 98% | [13]; at 11.0 µM 98% | [13]; at 33.0 µM 99% | [13]; at 100.0 µM 99% | [14]; at 11.0 µM 97% | [14]; at 33.0 µM 98% | [14]; at 100.0 µM 99% | [15]; at 11.0 µM 96% | [15]; at 33.0 µM 98% | [15]; at 100.0 µM 99% | [1]; [18] 98% | [1]; at 50.0 µM 98% | [2]; at 11.0 µM 96% | [2]; at 33.0 µM 98% | [2]; at 100.0 µM 98%
